Values joined by “and” are separate entries in the source; they are usually repeats but may differ in a detail not shown here. Equal entries are not always repeated. About 2,000 (36%) of roughly 5,500 compounds were called active. Roughly 18% stayed inconclusive and do not appear here. Cut-off read from the data, not from the text of the source: active = normalized growth mostly below about 0.91 (no sharp cut-off); inconclusive = no clear call, values can overlap the other calls; inactive = mostly above about 0.92. Some of the results follow.
Assay: chemical genetic growth profiling, strain panel (AID 1159580);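 note: tested at 20 µM; growth read once vehicle control cultures reached saturation at 30 °C; 1 = growth at the plate median or of vehicle wells; lower values mean less growth of the strain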
Conditions: S. cerevisiae deletion strains, growth OD

Measured: normalized growth

CN1CCC[C@H]1c1cccnc1
inactive: locus YAL013W, strain DEP1, active compounds read low 0.998 | locus YAL021C, strain ccr4, active compounds read low 1.02 | locus YAL026C, strain drs2, active compounds read low 1.03 | locus YAL030W, strain snc1, active compounds read low 1.02 | locus YBL061C, strain skt5, active compounds read low 1.03 | locus YBR009C, strain hhf1, active compounds read low 1.02 | locus YBR021W, strain FUR4, active compounds read low 0.968 | locus YBR023C, strain chs3, active compounds read low 1.05 | locus YBR171W, strain sec66, active compounds read low 1.05 | locus YBR229C, strain ROT2, active compounds read low 0.992 | locus YBR231C, strain swc5, active compounds read low 1.02 | locus YBR279W, strain paf1, active compounds read low 1.02 | locus YCL011C, strain gbp2, active compounds read low 1.03 | locus YCL016C, strain dcc1, active compounds read low 1.03 | locus YCL029C, strain bik1, active compounds read low 0.995 | locus YCL061C, strain MRC1, active compounds read low 1 | locus YCL069W, strain vba3, active compounds read low 1.04 | locus YCR088W, strain abp1, active compounds read low 1.02 | locus YDL005C, strain med2, active compounds read low 1.03 | locus YDL035C, strain GPR1, active compounds read low 1.01 | locus YDL040C, strain nat1, active compounds read low 1.02 | locus YDL074C, strain BRE1, active compounds read low 1.03 | locus YDL101C, strain DUN1, active compounds read low 0.994 | locus YDL134C, strain PPH21, active compounds read low 0.994 | locus YDL185W, strain tfp1, active compounds read low 0.983 | locus YDL192W, strain arf1, active compounds read low 0.997 | locus YDR001C, strain nth1, active compounds read low 1.03 | locus YDR069C, strain doa4, active compounds read low 1.02 | locus YDR101C, strain arx1, active compounds read low 1 | locus YDR137W, strain rgp1, active compounds read low 1.05 | locus YDR150W, strain NUM1, active compounds read low 0.999 | locus YDR159W, strain sac3, active compounds read low 1 | locus YDR162C, strain NBP2, active compounds read low 1.03 | locus YDR195W, strain ref2 1.02 | locus YDR297W, strain sur2, active compounds read low 1.02 | locus YDR318W, strain mcm21, active compounds read low 0.983 | locus YDR334W, strain swr1, active compounds read low 1.03 | locus YDR335W, strain msn5, active compounds read low 1.03 | locus YDR388W, active compounds read low 0.996 | locus YDR392W, strain spt3, active compounds read low 0.964 | locus YDR502C, strain sam2, active compounds read low 1 | locus YEL003W, strain gim4, active compounds read low 1.02 | locus YEL037C, strain rad23, active compounds read low 1.03 | locus YEL061C, strain CIN8 (second series), active compounds read low 1.03 | locus YEL061C, strain CIN8, active compounds read low 0.993 | locus YER015W, strain faa2, active compounds read low 1.03 | locus YER016W, strain bim1, active compounds read low 1.02 | locus YER110C, active compounds read low 0.985 | locus YER111C, strain swi4, active compounds read low 1.04 | locus YER155C, strain BEM2 (second series), active compounds read low 0.991 | locus YER155C, strain BEM2, active compounds read low 0.992 | locus YER167W, strain BCK2, active compounds read low 0.98 | locus YFR010W, strain ubp6, active compounds read low 1.03 | locus YGL078C, strain dbp3, active compounds read low 0.994 | locus YGL086W, strain mad1, active compounds read low 0.969 | locus YGL167C, strain pmr1, active compounds read low 1.04 | locus YGL173C, strain kem1, active compounds read low 1.03 | locus YGL227W, strain vid30, active compounds read low 1.04 | locus YGL240W, strain doc1, active compounds read low 1 | locus YGL248W, strain PDE1, active compounds read low 0.985 | locus YGL253W, strain hxk2, active compounds read low 1.04 | locus YGR078C, strain PAC10, active compounds read low 1.04 | locus YGR135W, strain pre9, active compounds read low 1 | locus YGR229C, strain SMI1, active compounds read low 1.02 | locus YGR252W, strain gcn5, active compounds read low 0.949 | locus YHR013C, strain ard1, active compounds read low 1.06 | locus YHR027C, strain rpn1, active compounds read low 1.03 | locus YHR030C, strain SLT2, active compounds read low 0.991 and 0.959 | locus YHR079C, strain IRE1 (second series), active compounds read low 0.996 | locus YHR079C, strain IRE1, active compounds read low 1.03 | locus YHR094C, strain hxt1, active compounds read low 0.989 | locus YHR129C, strain ARP1, active compounds read low 0.99 | locus YHR142W, strain chs7, active compounds read low 1.06 | locus YHR200W, strain rpn10, active compounds read low 0.981 | locus YIL066C, strain RNR3, active compounds read low 0.985 | locus YIL073C, strain SPO22, active compounds read low 0.968 | locus YIL125W, strain kgd1, active compounds read low 0.997 | locus YIR030C, strain dcg1, active compounds read low 0.995 | locus YJL092W, strain hpr5, active compounds read low 1.02 | locus YJL095W, strain BCK1 (second series), active compounds read low 1.02 | locus YJL095W, strain BCK1, active compounds read low 1.01 and 0.947 | locus YJL115W, strain asf1, active compounds read low 1.02 | locus YJL129C, strain trk1, active compounds read low 1.07 | locus YJL134W, strain LCB3, active compounds read low 0.989 | locus YJL154C, strain vps35, active compounds read low 1.02 | locus YJL164C, strain tpk1, active compounds read low 1.02 | locus YJL166W, strain qcr8, active compounds read low 1.03 | locus YJL168C, strain set2, active compounds read low 0.994 | locus YJL187C, strain SWE1 (second series), active compounds read low 0.997 | locus YJL187C, strain SWE1, active compounds read low 1.02 | locus YJR043C, strain POL32, active compounds read low 0.995 | locus YJR066W, strain TOR1, active compounds read low 0.943

— PubChem BioAssay AID1159580 (chemical genetic matrix, 2015)
